Assay outcomes deposited in PubChem by National Center for Advancing Translational Sciences (NCATS).
This is a sample that favours compounds with a hit; in the whole collection about 8% have one here.
MCF10A rerep – A quantitative high throughput screen for small molecules that induce DNA re-replication in MCF 10a normal breast cells; MCF 10A DNA re-replication, Hoechst nuclear intensity, 48 h; Potency, µM (doses to about 46.1 µM), hits mostly activators; 350,000 compounds, 2.9% hits; further: nearly all actives have a fitted effect of over 50% in size
SW480 rerep – A quantitative high throughput screen for small molecules that induce DNA re-replication in SW480 colon adenocarcinoma cells; SW480 DNA re-replication, Hoechst DNA content imaging, 48 h; Potency, µM (top dose mostly 46.1 µM), most hits filed as activators; 340,000 compounds, 1.8% hits; AID 624297, 2012; further: nearly all actives have a fitted effect of over 55% in size
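Quantitative HTS format with DMSO vehicle controls; 48 hr drug incubation at 37 C, then 40 min Hoechst staining and scanning imager measurement at 405 nm excitation.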
KB-V1 cytotox – qHTS assay for MDR1-selective chemotherapeutics: Primary screen using the drug-selected MDR subline cells KB-V1 | KB-V1 MDR cells viability, CellTiter-Glo, 72 h | Potency, µM (top dose mostly 46.1 µM), hits mostly cytotoxic | 400,000 compounds, 3.4% hits; further: nearly all actives have a fitted effect of over 60% in size
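Cytotoxicity via CellTiter-Glo luminescence after 72 h compound exposure at 37 degrees C. Cells: drug-selected KB-V1 line, DMEM phenol-red free plus 10% FBS. Compounds tested at multiple concentrations; normalized data fitted to concentration-effect curves.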
HT1080 IDH1KD tx – qHTS for induction of synthetic lethality in tumor cells producing 2HG: qHTS for the HT-1080-IDH1KD cell line. AID 686971, 2013. HT-1080 IDH1 knockdown viability, ATP luminescence, 48 h. 360,000 compounds, 2% hits. Potency, µM (titrated, usually from 46.1 µM), hits mostly cytotoxic
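% activity derives from luminescence (CellTiter-Glo), normalised to DMSO and no-cell wells. HT-1080-IDH1KD cells, 750/well, had 48 h compound exposure at 37 °C.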
HT1080NT lethal – qHTS for induction of synthetic lethality in tumor cells producing 2HG: qHTS for the HT-1080-NT fibrosarcoma cell line | HT-1080-NT fibrosarcoma viability, CellTiter-Glo ATP luminescence, 48 h | Potency, µM (doses to about 46.1 µM), usual class: cytotoxic | 360,000 compounds, 1.6% hits;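 further: NT is the 2HG producing partner of a matched IDH1 knockdown line; nearly all actives have a fitted effect of over 55% in size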
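750 cells/well, RPMI + 5% FBS; 2 h settle, compound pin-transfer, 48 h at 37 degrees C. CellTiter-Glo 10 min RT, luminescence. Normalized to DMSO and media-only wells.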
KB-3-1 cytotox – qHTS assay for MDR1-selective chemotherapeutics: Primary screen using the parental adenocarcinoma cell KB-3-1 | KB-3-1 viability, CellTiter-Glo ATP luminescence, 72 h | Potency, µM (doses to about 46.1 µM), hits mostly cytotoxic | AID 1347075, 2019 | 400,000 compounds, 1.4% hits; further: nearly all actives have a fitted effect of over 60% in size
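Using CellTiter-Glo luminescence, growth of non-resistant KB-3-1 adenocarcinoma cells is assessed 72 h after pin-tool compound addition at 37 °C. Normalized responses across the concentration series yield fitted curves.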
A number is an active result; . = inactive; ? = inconclusive; / = not tested or not shown; [ ] = remark or other dose. The call rests on the fitted dose curve; in most records, active means well fitted curve in the direction sought with a large enough effect; inconclusive means small, poorly fitted or top-dose-only effect, or another doubt; inactive means no such curve, though single readings can be large; an effect the other way counts as inactive or inconclusive.

SMILES	MCF10A rerep	SW480 rerep	KB-V1 cytotox	HT1080 IDH1KD tx	HT1080NT lethal	KB-3-1 cytotox
C/C(=N\OCC(=O)NC12CC3CC(CC(C3)C1)C2)c1cc2ccccc2o1	20.6µM	?	.	?	?	.
Cc1cc(N2CCN(C)CC2)ccc1NC(=O)c1ccc(-c2ccc(Cl)cc2)o1	1.16µM	.	.	23.1µM	23.1µM	.
O=C(Nc1ccccc1Cl)O/N=C/c1ccc(F)cc1	.	.	.	.	.	.
Cn1c(SCC(=O)Nc2nc3c(s2)CCCC3)nnc1-c1ccccc1	.	.	?	.	.[9.24 µM]	.
Cc1ccc(C(=O)N/C(=C\c2sccc2C)C(=O)NCCCN2CCOCC2)cc1	.	.	.	.	.	.
O=C(NC1CCN(C(=O)Nc2ccc(F)cc2)CC1)c1ccc(F)cc1	.	?	.	.	?	.
O=C(N/N=C/c1ccccn1)c1ccccc1	?	.	.	.	.	.
CCC(C)(C(=O)NC1CCCC1)N(CC1CCCO1)C(=O)c1ccc2c(c1)OCO2 (stereo unspecified)	.[0.0737 µM]	.	.	.	.	.
COc1cccc(C(=O)Nc2nc(-c3ccc4c(c3)OCO4)cs2)c1	16µM	.	?	.	.	.
CCOc1ccc2c(c1)sc(N)[n+]2Cc1cc(C)cc2cccnc12	8.2µM	4.6µM	1.3µM	3.3µM	6.5µM	2.6µM
Cc1ccc(C2C(C(=O)c3cc4ccccc4o3)=C(O)C(=O)N2c2cc(C)on2)cc1 (stereo unspecified)	9.2µM	?	.	.	.	.
CC1C(C#N)=C(N)OC2=C1C(=O)CC(C)(C)C2 (stereo unspecified)	.[0.0737 µM]	.	?	.	.	.
COc1ccc(NC(=O)CN(C)C(=O)COc2ccccc2Cc2ccccc2)cc1	.	.	.	.	.[9.24 µM]	.
C=CCn1c(N)c(C(=O)Nc2ccc(C)cc2)sc1=S	.	.	18.4µM	.	.	.
CCCN(CC(=O)Nc1cccc(Br)c1)CC(=O)Nc1ccc(F)c(F)c1F	?	.	?	?	?	?
COc1cc(C(=O)N/N=C/c2ccccn2)cc(OC)c1OC	20.6µM	18.4µM	?	?	?	18.4µM
Nc1ccc2nn(-c3ccccc3)nc2c1	18µM	15µM	.	.	.	.
CC(C)NC1(C#N)CCN(Cc2ccccc2)CC1	.	.	.	.	.	.
COc1ccccc1C(=O)Nc1ccc2ccccc2c1	.	.	.	.	.	.
CCOc1ccccc1/C=N/NC(=O)c1c(C)nc2ccc(Br)cn12	.	.	.	.	.	.
O=C(N/N=C1\CCSc2ccc(F)cc21)c1cccnc1	.	.	.	.	.	.
CCN(CC)CCNC(=O)C12CC3CC(CC(C3)C1)C2	.	.	.	.	.	.
CCOC(=O)c1c(Nc2ccc(C)cc2)nnc(-c2ccccc2)c1-c1ccccc1	/	/	23.1µM	/	/	.
CCCCC(CC)C(=O)Oc1ccc(O)c(C(C)(C)C)c1 (stereo unspecified)	4.1µM	.	.	23µM	16µM	.
CCOC(=O)c1sc(NC(=O)c2ccco2)c(C#N)c1C	?	.	?	.	.	.
SMILES	MCF10A rerep	SW480 rerep	KB-V1 cytotox	HT1080 IDH1KD tx	HT1080NT lethal	KB-3-1 cytotox
Cc1ccccc1CSCc1nc(N)nc(Nc2ccccc2C)n1	.	.	.	.	.	.
O=C(/C=C/c1ccc(NC(=O)c2ccccc2-c2ccccc2C(=O)O)cc1)c1ccccc1	?	.	.	?	?	.
O=C(Nc1ccc(Cc2ccncc2)cc1)c1ccc([N+](=O)[O-])o1	3.66µM	5.17µM	.	5.17µM	3.66µM	?
CC(=O)c1ccc(-c2cnc3c(NC=O)cc(-c4ccc(S(C)(=O)=O)cc4)cn23)cc1	/	/	.	6.51µM	?	.
CCc1cc(-c2nc(N)ncc2-c2ccc(Br)cc2)c(O)cc1OC	18.4µM	.	.	.	.	.
Cc1occc1C(=O)NC(C)CCc1ccccc1 (stereo unspecified)	21µM	.	.	.	.	.
CCOC(=O)Cc1c(C)nc2c(-c3ccc(Cl)cc3)c(C(F)(F)F)nn2c1C	/	/	.	/	/	.
Cc1ccc(C)c(CSc2nnc([C@@H](N)C(C)C)o2)c1	.	.	15µM	.	.	.
O=C(NN1CCCCC1)c1cccc(COc2ccc(Cl)cc2)c1	.	.	15µM	.	.	.
CCCCC(=O)NC(=S)NNC(=O)c1ccc(OC)cc1	.	.	?	?	?	23.1µM
CCC1(C)NC(=O)N(CC(=O)c2cc(C)n(C3CC3)c2C)C1=O (stereo unspecified)	.	.	.	.	.	.
CCOc1ccc(C(c2c(NC(=O)c3ccccc3)sc(C)c2C)N2CCN(CCO)CC2)cc1 (stereo unspecified)	?	3.7µM	?	?	?	?
O=[N+]([O-])c1cc(/C=N/O)ccc1SCc1ccccc1Cl	?	?	21µM	?	?	.
O=C(CCC1CCN(Cc2ccc(Cl)cc2)CC1)NC1CC1	?	.	.	.	.	.
CC(C)NC(=O)CCCN1C(=O)CCn2nc(-c3cccn3C)cc21	/	/	.	/	/	.
CCCC1CC(C#N)N(N(C)C)C1=C(C#N)C#N (stereo unspecified)	.	.	.	.	.	.
Cc1ccc(C)c(Nc2nc3nonc3nc2Nc2cccc(C)c2C)c1	/	/	?	/	/	21µM
COc1ccccc1C(=O)NC(C)c1ccccc1 (stereo unspecified)	.	.	.	.	.	.
Cn1ccnc1SCC(=O)c1ccc([N+](=O)[O-])cc1	.	.	.	.	.	.
Cc1nc2scc(-c3cccs3)c2c(=O)[nH]1	.	.	.	.	.	.
C[C@@H]1COC(=O)[C@H](Cc2ccc(F)cc2)CC/C=C/C[C@@H](CC(=O)N[C@@H](CO)Cc2ccccc2)C(=O)N1	.	?	.	.	.	.
